Compounds with a hit are over-represented: about 19% of the library has one in this group of screens.
TDP1 cell CPT – DT40-hTDP1 cell growth loss with CPT. Potency, µM (doses to about 46.2 µM), for the others: at the top dose activity change, negative = growth inhibition, usual class: inhibitors. chicken DT40 Tdp1-/-;hTDP1 cells + 20 nM CPT, ATP luminescence, 48 h. hit rate 12% among 420,000. AID 686979; note: potency is the fitted concentration of half-maximal effect; nearly all actives have a fitted effect of over 55% in size
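Cell growth measured by CellTiter-Glo luminescence after a minimum 48 h, 37 C compound exposure with 20 nM CPT in Tdp1-knockout DT40 cells stably expressing hTDP1, seeded 400/well; qHTS titration format.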
DT40 TDP1 no CPT – qHTS for Inhibitors of human tyrosyl-DNA phosphodiesterase 1 (TDP1): qHTS in cells in absence of CPT. DT40 Tdp1-/- hTDP1 cells, no CPT, ATP luminescence, 48 h. Potency, µM (top dose mostly 46.2 µM), inactives show at the highest dose activity change, negative = growth inhibition, actives largely listed as inhibitors. hit rate 15% among 420,000; note: potency is the fitted concentration of half-maximal effect; nearly all actives have a fitted effect of over 55% in size
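Readout: luminescence from CellTiter-Glo after 30 min in the dark at RT. Cells: DT40 Tdp1-/- with stable hTDP1, 400/well. Exposure: compounds alone, ≥48 hr, 37 °C.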
ELG1 repair inh – inhibitors of ELG1-dependent DNA repair in HEK293T cells; HEK293T ELG1-luciferase reporter, luminescence, 16 h; DNA damage induced by 5-fluorouridine; Potency, µM (highest dose often 46.1 µM), inactives show top-dose activity change, negative = inhibition, hits mostly inhibitors; hit rate 2.3% among 330,000; AID 504467; note: potency is the fitted concentration of half-maximal effect; nearly all actives have a fitted effect of over 55% in size
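Overnight (16 hr) co-exposure of 2,000 cells/well to 5-fluorouridine and compound at 37 °C preceded detection. Luciferase was quantified via ONE-Glo luminescence; loss of signal denotes inhibition.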
TDP1 block – blocks human tyrosyl-DNA phosphodiesterase 1; Q9NUW8; AID 485290; Potency, µM (top dose mostly 130 µM), for the others: at the top dose activity change, negative = inhibition, most hits filed as inhibitors; hit rate 0.28% among 350,000; recombinant TDP1, AlphaScreen DNA substrate cleavage; note: potency is the fitted concentration of half-maximal effect; nearly all actives have a fitted effect of over 40% in size
Target sequence (Q9NUW8 whole entry, looked up): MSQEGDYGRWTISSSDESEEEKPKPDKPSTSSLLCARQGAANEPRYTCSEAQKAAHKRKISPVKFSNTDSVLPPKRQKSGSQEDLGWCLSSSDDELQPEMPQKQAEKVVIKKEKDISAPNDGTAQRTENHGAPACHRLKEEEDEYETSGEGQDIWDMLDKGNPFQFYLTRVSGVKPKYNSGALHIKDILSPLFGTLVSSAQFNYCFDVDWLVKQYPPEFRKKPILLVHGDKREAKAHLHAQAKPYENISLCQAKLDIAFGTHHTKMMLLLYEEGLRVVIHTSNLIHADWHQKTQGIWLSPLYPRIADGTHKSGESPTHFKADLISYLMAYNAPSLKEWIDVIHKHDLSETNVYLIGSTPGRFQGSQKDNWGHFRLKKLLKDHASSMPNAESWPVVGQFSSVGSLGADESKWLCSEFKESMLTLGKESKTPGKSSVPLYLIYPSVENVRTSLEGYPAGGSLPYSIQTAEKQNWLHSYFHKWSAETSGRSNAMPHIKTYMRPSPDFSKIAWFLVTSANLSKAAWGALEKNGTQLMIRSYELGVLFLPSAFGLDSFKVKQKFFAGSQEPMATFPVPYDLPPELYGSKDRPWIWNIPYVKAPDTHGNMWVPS
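Compounds were preincubated with Tdp1 (1 nM final) for 15 min at room temperature before substrate (15 nM final) started a 5 min reaction; beads (10 ug/ml final) were then added for 10 min before AlphaScreen detection.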
Giardia kill – kills Giardia lamblia. Giardia lamblia trophozoite viability. activity change, % at 7.66 µM, hits read low. hit rate 0.15% among 340,000. AID 540267; in the data active = activity change below about -80%; inconclusive = between about -30% and that limit;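 note: parasites exposed to compound for two days anaerobically before the ATP read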
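Each well holds 100 Giardia trophozoites and compound. After two days (48 hrs) at 37 deg C in anaerobic conditions, ATP is quantified by luminescence.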
IL-1B inflam inh – blocks inflammasome-driven IL-1 beta release; THP-1 LPS/ATP IL-1B secretion, AlphaLISA, 16 h; stronger effect = lower value; activity change, % at 57.5 µM; hit rate 4.7% among 360,000; in the data active = activity change below about -50%; inconclusive = mostly about -30% to -49%
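Secreted IL-1B measured by AlphaLISA bead assay after 16 h compound exposure of THP-1 cells; compounds (final up to 57.5 uM) added 1 h before LPS (250 ng/mL) and ATP (1.25 mM) stimulation; lower signal means less secretion.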
* marks the source's active call; other numbers are inactive results; ? = inconclusive; . = no result shown; [ ] = another dose, or the depositor's remark. Unless noted, calls come from the whole dose curve; as a rule, active = well fitted curve in the direction sought with a large enough effect; inconclusive = small, poorly fitted or top-dose-only effect, or another doubt; inactive = no such curve, though single readings can be large; an effect the other way counts as inactive or inconclusive. % is set by controls: 0 for no effect and ±100 for the full control effect.

SMILES	TDP1 cell CPT	DT40 TDP1 no CPT	ELG1 repair inh	TDP1 block	Giardia kill	IL-1B inflam inh
Cc1cccn2c(=O)nc(SCC(=O)Nc3ccc4c(c3)OCO4)nc12	1%	-7%	?	-5%	-12	-3
COc1ccc(-c2ccc(CCC(=O)O)n2-c2ccccc2OC)cc1	?	23µM*	-2%	.	-13	82
Cc1ccc(Cl)cc1NC(=O)Cn1c(=O)n(CCC(=O)N2CCc3ccccc3C2)c(=O)c2ccccc21	?	?	.	-1%	.	.
CCOC(=O)[C@]12CCCC=C1N(CCC1=CCCCC1)C(=O)[C@H](CC(=O)NCc1cccc(C(F)(F)F)c1)C2	18µM*	?	.	.	.	-15
CCOc1ccc(CCNC(=O)c2nn(C)c3c2CS(=O)(=O)c2ccccc2-3)cc1	?	3.7µM*	?	2%	-8	-3
CCOC(=O)C1(CCCc2ccccc2)CCN(C(=O)CCN2CCCCC2=O)CC1	?	16µM*	-17%	-1%	-22	-5
CCN(CC)c1nc(Oc2ccc(C(=O)OC)cc2)nc(N2CCOCC2)n1	?	?	?	-11%	17	-28
CCCSc1ccc([C@@H]2[C@H]3C(=O)N(CC)C(=O)[C@H]3[C@]3(C(=O)OC)CCCCN23)cc1OC	?	?	-23%	0%	36	-6
CC[C@@H](C)C(NC(=O)OC(C)(C)C)c1cn([C@@H](CCC(=O)OC(C)(C)C)C(=O)N2CCN(C(=O)OC(C)(C)C)CC2)nn1 (stereo partly specified)	?	15µM*	?	3%	-19	?
Cc1ccc2cc(CN(C(=O)c3ccc4c(c3)OCO4)C3CC3)c(N(C)C)nc2c1	6%[9.04 µM]	-17%	.	.	.	.
CCN1CCCc2cc(CN(CCN3CCOCC3)C(=S)Nc3ccccc3OC)ccc21	?	16µM*	?	7%	-1	-3
COc1ccccc1OCC(=O)N(Cc1nnc(-c2ccccc2Cl)o1)C1CC1	?	?	-7%	.	7	-4
COc1ccccc1N1CCN(S(=O)(=O)c2ccc([N+](=O)[O-])cc2)CC1	?	?	.	.	.	-4
C[C@]12CC[C@@H]3c4ccc(O)cc4CC[C@H]3[C@@H]1CC[C@@H]2OC(=O)CCC(=O)O	0.73µM*	1%	13%	5%	17	3
CS(=O)(=O)c1ccccc1-c1nnc(NC(=O)c2ccc3c(c2)OCCO3)o1	-43%	?	.	11%	.	.
CCOC(=O)C1CCN(C(=O)CNC(=O)c2nn(-c3ccc(OC)c(OC)c3)c(=O)c3ccccc23)CC1	3%	?	4%	6%	-26	-26
COc1ccccc1N(CC(=O)N1CCOCC1)S(C)(=O)=O	1%	14%	-1%	1%	4	11
O=C(Nc1ccc(Cl)cc1)N[C@H]1CC[C@H](CCn2cc(-c3ccccc3F)nn2)O[C@@H]1CO	8.2µM*	9.2µM*	.	.	.	-2
CCOC(=O)CCNC(=O)N1CCCC(CNS(=O)(=O)c2cccs2)C1 (stereo unspecified)	-2%	1%	6%	4%	-14	6
O=C(c1cccn1-c1nnc(N2CCCC2)s1)N1CCN(c2ccc(F)cc2)CC1	16µM*	18µM*	.	8%	.	.
Cc1ccc(NC(=O)Cn2c(=O)n(CCCCC(=O)NCc3ccco3)c(=O)c3ccccc32)cc1	?	15µM*	?	-2%	12	-18
CC(C)=CC/C=C1\CCC(C(=O)O)C(C(=O)O)C1 (stereo unspecified)	?	0.029µM*	18%	7%	-8	28
CC1(C(=O)Nc2ccc3c(c2)OCO3)Cc2c(-c3cccc(C(F)(F)F)c3)ccnc2O1 (stereo unspecified)	4.1µM*	3.7µM*	.	.	.	42
COc1cc(C=O)ccc1OC(=O)c1cccnc1	7%	3%	2%	.	-1	2
COc1cccc(OC)c1-c1nn2c(-c3cc(-c4ccccc4)n[nH]3)nnc2s1	18µM*	?	?	-8%	6	-2
SMILES	TDP1 cell CPT	DT40 TDP1 no CPT	ELG1 repair inh	TDP1 block	Giardia kill	IL-1B inflam inh
O=C(CNc1ccc2ccccc2c1)N/N=C/c1ccc([N+](=O)[O-])o1	15µM*	21µM*	-16%	-3%	-91*	-9
CCCC(=O)Nc1ccc(-c2csc(N/N=C\c3ccncc3)n2)cc1	10µM*	8.2µM*	?	7%	?	?
CCN(Cc1ccc2c(c1)OCO2)C(=O)CSc1nc(C)nc2sc(C)c(C)c12	?	?	18µM*	1%	-7	-17
CC1Cc2cc(S(=O)(=O)N3CCCC(C(=O)N4CCCCC4)C3)ccc2N1C(=O)C1CC1 (stereo unspecified)	-23%	-28%	6%	3%	24	-5
Cc1ccc(NC(=S)NC(NC(=O)c2ccccc2C)C(Cl)(Cl)Cl)c(C)c1 (stereo unspecified)	?	?	?	-8%	-1	-25
COc1ccc(NC(=O)NCCN2CCN(c3cccc(Cl)c3)CC2)cc1	-27%	?	-6%	11%	1	-15
CCN1C(=NCC2CC2)N[C@@H](c2cccc(C(F)(F)F)c2)C(C(=O)OC)=C1C	?	10µM*	-20%	.	3	.
COc1cc(NS(=O)(=O)c2ccc([N+](=O)[O-])cc2)c2ncccc2c1	.	.	.	24%	.	.
CCCC/C=C/[C@H](c1ccccc1)[C@H](CO)Cc1cnc2ccccc2c1	.	.	.	1%	0	.
C[C@H]1CN([C@@H](C)CO)C(=O)Cc2cc(NC(=O)Nc3ccccc3)ccc2O[C@H]1CN(C)Cc1ccccc1	21µM*	21µM*	.	.	-15	-72*
CCOC(=O)C1CCN(C(=O)CCc2nnc3ccc(N4CCC(C)CC4)nn23)CC1	18µM*	?	-7%	4%	29	0
COc1ccc(-c2nc(N)n(C(=O)c3ccccc3Cl)n2)cc1	?	?	1%	3%	9	1
COc1cccc(-c2ncc3ccccc3c2COC(=O)N2CCCCC2)c1	?	16µM*	?	0%	9	-1
COc1ccc(CCCc2nnc(SCC(=O)Nc3nc(C)cs3)n2C)cc1C	?	26µM*	?	-2%	4	-5
O=C(NCC(=O)N1CC(O)CC1C(=O)N1CCCC1C(=O)OCc1ccccc1)OCc1ccccc1 (stereo unspecified)	?	-11%	1%	-1%	-17	-21
O=C(/C=C/c1ccco1)OCc1nnc(-c2ccccc2)o1	-10%	-22%	15%	25µM*	-8	17
Cc1ccc(CNC(=O)CCS(=O)(=O)c2ccc(Cl)cc2)cc1	-7%	-13%	-8%	-3%	-22	53
c1csc(-c2nc3ccccn3c2Nc2ccc3c(c2)OCCO3)c1	?	?	.	12%	.	.
CCOC(=O)C1=C(C)N=c2s/c(=C3/C(=O)Nc4ccccc43)c(=O)n2C1c1ccc(C)cc1 (stereo unspecified)	26µM*	23µM*	0%	-5%	-6	60
CCOC(=O)c1c(-c2ccccc2)c2cc(OC)ccc2n1CCCN(C)C	?	?	?	.	-12	-50*
Cc1ccc(NC(=O)CN2C(=O)N/C(=C/c3cc(C)n(-c4cccc(C(=O)O)c4)c3C)C2=O)cc1	2%	-2%	-16%	.	-8	-15

Assay outcomes (PubChem)
